# From PubChem
# A selection: hits, their analogues and other compounds. The true share with any hit is near 1.4%.
# AmpC no deterg – inhibitors of E. coli AmpC beta-lactamase without detergent. AmpC nitrocefin hydrolysis, absorbance 480 nm, 0.0001% Triton. Potency, µM (series often up to 57.1 µM), for inactives: at the highest dose activity change, negative = inhibition, most hits filed as inhibitors. hit rate 0.52% among 330,000. AID 485341;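 further: plate controls were no compound for no effect and no enzyme for full effect; nearly all actives have a fitted effect of over 20% in size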
#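 20 mM phosphate pH 7.0 + 0.01% (detergent screen) or 0.0001% Triton X-100; 5.3 nM AmpC reagent; cpd preinc 15 min RT; nitrocefin (800 uM stock) to start; A480 q20 s × 4 min; Activity was normalised to no-enzyme and no-compound control wells.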
# LmPK inhibitor – inhibitors of Leishmania mexicana pyruvate kinase; purified LmPK, Kinase-Glo ATP luminescence, 1 h; hit rate 0.37% among 290,000; AID 1721; Potency, µM (doses to about 57.5 µM), for the others: at the highest dose activity change, negative = inhibition, usual class: inhibitors
# Target sequence (Q27686 whole entry, looked up): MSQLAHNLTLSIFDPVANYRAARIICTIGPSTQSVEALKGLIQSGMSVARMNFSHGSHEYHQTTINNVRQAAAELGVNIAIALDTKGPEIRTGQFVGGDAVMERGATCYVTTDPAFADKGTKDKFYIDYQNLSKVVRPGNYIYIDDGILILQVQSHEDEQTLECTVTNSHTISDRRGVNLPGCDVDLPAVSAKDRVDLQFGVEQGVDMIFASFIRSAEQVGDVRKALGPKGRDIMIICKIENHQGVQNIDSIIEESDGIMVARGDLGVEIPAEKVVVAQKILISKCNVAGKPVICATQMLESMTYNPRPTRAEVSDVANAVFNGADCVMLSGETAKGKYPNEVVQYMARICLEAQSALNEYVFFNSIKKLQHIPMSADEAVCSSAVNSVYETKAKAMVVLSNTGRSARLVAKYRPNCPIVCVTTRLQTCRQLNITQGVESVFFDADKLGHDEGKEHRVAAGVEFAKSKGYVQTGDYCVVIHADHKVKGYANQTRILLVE
#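 Screened at intermediate enzyme activity to detect both inhibitors and activators: LmPK at 0.1 nM, with a 0.5 nM enzyme column as activation reference. PEP 0.5 mM, ADP 0.1 mM; ATP detected by luminescence after 1 h.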
# Giardia FBPA inh – blocks Giardia fructose-bisphosphate aldolase activity; A8B2U2; hit rate 0.71% among 290,000; AID 2451; Potency, µM (series often up to 59.6 µM), for the others: top-dose activity, negative = inhibition, usual class: inhibitors; purified Giardia FBPA; further: nearly all actives have a fitted effect of over 55% in size
#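 40 nM FBPA preincubated 10 min at RT with compound (up to 57.5 uM final), then substrate plus GAPDH/TPI/NAD/arsenate coupling and diaphorase/resazurin added. Fluorescence read after 20 min at RT, 525/598 nm.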
# RE007 growth inh – less growth of the S. pombe RE007 Vpr strain; hit rate 0.21% among 360,000; Potency, µM (doses to about 92.2 µM), for the others: at the highest dose activity change, negative = less growth, usual class: inhibitors; S. pombe RE007 Vpr strain, BacTiter-Glo ATP luminescence, 24 h; active means well fitted falling curve with a large enough effect; inconclusive means small, poorly fitted or top-dose-only effect; inactive means no such curve, though single readings can be large or run the other way; further: nearly all actives have a fitted effect of over 50% in size
#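 Fission yeast strain RE007, carrying one chromosomally integrated HIV-1 vpr copy, was seeded at OD 0.01 in PMG+AL medium with 23 nL pinned compound. After 24 h at 30 °C and 99% humidity, viability was read by BacTiter-Glo luminescence.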
# Tb PYK inh – T. brucei pyruvate kinase inhibition; Q57TT1; AID 624173; TbPYK enzyme, Kinase-Glo Plus ATP luminescence, 45 min; hit rate 0.12% among 410,000; Potency, µM (highest dose often 76.8 µM), without a hit: top-dose activity, negative = inhibition, usual class: inhibitors; further: nearly all actives have a fitted effect of over 50% in size
#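 ADP (130 uM final) triggers the TbPYK reaction after compound addition; incubation is 45 min at room temperature. Kinase-Glo Plus is then added and luminescence imaged. Normalized data are fitted to concentration-effect curves.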
# AmpC inh detg – inhibitors of E. coli AmpC beta-lactamase with detergent; AmpC hydrolysis of nitrocefin, absorbance 480 nm, 0.01% Triton; Potency, µM (top dose mostly 114 µM), inactives show top-dose activity change, negative = inhibition, usual class: inhibitors; hit rate 0.041% among 370,000;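 further: 0% = no-compound wells and -100% = no-enzyme wells; nearly all actives have a fitted effect of over 25% in size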
#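 20 mM phosphate pH 7.0 + 0.01% (detergent screen) or 0.0001% Triton X-100; 5.3 nM AmpC reagent; cpd preinc 15 min RT; nitrocefin (800 uM stock) to start; A480 q20 s × 4 min; Activity was normalised to no-enzyme and no-compound control wells.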
# An asterisk follows results filed as active; ? = inconclusive; nt = no result shown; ! = not active in a repeat; [ ] = another dose, or the depositor's remark. Unless noted, the call rests on the fitted dose curve; in most records, active means well fitted curve in the direction sought with a large enough effect; inconclusive means small, poorly fitted or top-dose-only effect, or another doubt; inactive means no such curve, though single readings can be large; an effect the other way counts as inactive or inconclusive. Unless noted, on the % scale 0 is the no-effect control and ±100 the full control effect; potency means the concentration at half of the fitted maximal effect.
SMILES,AmpC no deterg,LmPK inhibitor,Giardia FBPA inh,RE007 growth inh,Tb PYK inh,AmpC inh detg
NC(=O)c1c(NC(=O)CN2CCCC2)sc2c1CCCC2,46%,-2%,3%,-1%,?,-15%
Cc1ccc(N/C=C/C(=O)c2cccs2)cc1,-30%,16µM*,-11%,1%,-18%,?
Cc1cc(NS(=O)(=O)c2ccc(NC(=O)c3ccccc3C)cc2)no1,-6%,8%,-2%,-1%,0%,-9%
CCN(C(=O)Cn1nc(Cc2cccnc2)c2ccccc2c1=O)c1cc(C)ccc1C,nt,nt,nt,nt,1%,10%
O=C(Cn1cc2c(n1)CCCC2)NCc1ccccn1,3.5µM*,-1%,-1%,-1%,1%,-16%
CCCCn1c(CCn2nc(C)c(Br)c2C)n[nH]c1=S,22%,18µM*,5%,14%,?,1%
NNC(=O)c1cn2ccccc2n1,-8%,1%,-30%,17%,0%,-6%
N#CCC(=O)Nc1ccc(C(=O)NCc2cccc(Cl)c2)cc1,18µM*,-1%,1%,3%,-5%,-11%
COc1ccc(-c2nc3ccccc3c(=O)o2)cc1,-22%,18µM*,-20%,?,2%,-6%
COc1cc(N=c2ssnc2Cl)c(OC)cc1Cl,-8%,-4%,?,?,11µM*,3%
O=C1/C(=C/c2ccco2)CCc2ccccc21,-11%,13µM*,-25%,?,?,-3%
O=C(Nc1nnc(-c2ccc3c(c2)CCCC3)o1)C1CCCCC1,-26%,-1%,4%,2%,1%,-15%
COc1ccc2oc(-c3ccc(C)c(NC(=O)c4ccc5c(c4)OCCO5)c3)nc2c1,nt,nt,nt,nt,-11%,-3%
Cc1c(CC(=O)NCCc2ccccc2)c(=O)oc2c(C)c3occ(C(C)(C)C)c3cc12,nt,nt,nt,nt,5%,6%
COC(=O)Nc1ccc(-c2nc(N3CCOCC3)c3cnn(C4CCN(C(=O)OC)CC4)c3n2)cc1,nt,nt,nt,nt,-1%,nt
Cc1cc(C)n(-c2nc3ccccc3c(=O)n2OCc2ccc(F)cc2)n1,45%,0%,-14%,-7%,-5%,32µM*
COc1cccc(NC(=O)CSc2nc(=O)n(Cc3cccnc3)c3c2CCC3)c1,nt,nt,nt,nt,-6%,2%
Cc1cccc(NC(=O)Cn2cc(C(=O)c3ccco3)c3ccccc32)c1C,nt,nt,nt,nt,-4%,-8%
COc1cccc(C2CC(c3ccccc3C)n3nc(N)nc3N2)c1 (stereo not drawn),2.8µM*,4%,2%,12%,-3%,?
Cc1ccccc1C(=O)N1CC/C(=N/OS(=O)(=O)O)c2ccc(Cl)cc21,nt,nt,nt,nt,-8%,nt
COc1ccc(CNC(=O)c2ccc(CSc3nc4ccncc4n3Cc3ccccc3F)cc2)cc1,nt,nt,nt,nt,2%,20%
CCCNC[C@H](O)COc1ccccc1C(=O)CCc1ccccc1,nt,nt,-2%,nt,nt,nt
C#CC1(OC(C)=O)CCC2C3CCC4=CC(OC(C)=O)CCC4C3CCC21C (stereo not drawn),nt,nt,nt,nt,-9%,nt
Cn1cccc1/C=C1\CCc2ccccc2C1=O,-25%,?,-15%,35µM*,?,?
O=c1c2ccccc2nc2c3ccccc3cnn12,-20%,-12%,1%,-9%,2%,2%
SMILES,AmpC no deterg,LmPK inhibitor,Giardia FBPA inh,RE007 growth inh,Tb PYK inh,AmpC inh detg
O=C1/C(=C\c2ccncc2)CCc2ccccc21,-13%,nt,nt,?,?,-4%
COc1cc(NC(=O)Cn2nnc(-c3ccccc3N)n2)cc(OC)c1,20µM*,-3%,-2%,5%,-4%,-5%
NC1(C(=O)O)CC(C(=O)O)C1 (stereo not drawn),nt,nt,5.6µM*!,nt,nt,nt
CC(C)N=c1scc(-c2ccco2)n1/N=C/c1ccc(O)c(O)c1,-47%,2%,-19%,?,-19%,5%
Cc1csc(NC(=O)c2ccoc2C)n1,-20%,16µM*,2%,?,?,-15%
CCCC(=O)Nc1ccc2c(c1)C(=O)NC2=O,45µM*,-3%,-7%,8%,-8%,-16%
CC1=Nc2cc(C(=O)NCCc3ccc(Cl)cc3)ccc2Sc2c(C)ccc(C)c21,nt,nt,nt,nt,-1%,9%
C=CCn1c(CSc2ccc(C)cc2)n[nH]c1=S,-55%,-13%,?,14%,4µM*,-15%
CCOC(=O)N1CCC(Nc2c(NCCCOC)c(=O)c2=O)CC1,0.25µM*,3%,-1%,12%,9%,0%
O=C(/C=C/c1ccc([N+](=O)[O-])cc1)NCc1cccnc1,-20%,0%,2%,-2%,6%,-5%
Cc1ccc(OCC(=O)Nc2ccc3c(c2)C(=O)NC3=O)c(C)c1,-17%,-6%,nt,2%,2%,4%
Oc1ccc(/C=N/NC(=S)Nc2cccnc2)c(O)c1O,-48%,-6%,7.1µM*,-18%,?,-15%
CCSc1ccc2nnc(-c3ccc(F)cc3)n2n1,0.4µM*,2%,1%,15%,-19%,3%
CC1(OC(=O)CCc2ccccc2)C(=O)C=C2C=C(c3ccsc3)OC=C2C1=O (stereo not drawn),28µM*,0%,-2%,nt,nt,-1%
On1ccccc1=S,-42%,nt,nt,4.5µM*,?,?
Cc1ccc2c(CN3CCN(C(=O)c4ccc(Br)cc4)CC3)cc(=O)oc2c1,nt,nt,nt,nt,1%,6%
CCn1c(CSc2nnc(-c3ccncc3)n2CCOC)nc2cc(C(=O)O)ccc21,-17%,-5%,?,-14%,-2%,0%
Cc1cc(C)n(-c2nc3ccccc3c(=O)n2OCc2ccc(Cl)cc2)n1,14%,6%,-8%,-25%,4%,-1%
CC(C)Cn1c(-c2csc3ccccc23)n[nH]c1=S,-39%,14µM*,11%,11%,?,-7%
O=C(C1CCCN(Cc2ccccc2F)C1)N1CCCC1 (stereo not drawn),-24%,-4%,-20%,-3%,1%,0%
O=C(/C=C/Nc1ccc(F)cc1F)c1cccs1,-9%,8.9µM*,-14%,-29%,?,-14%
O=S(=O)(NCCNS(=O)(=O)c1cccs1)c1cccs1,-14%,-2%,-3%,4%,-5%,-12%
CC(=O)N1N=C(c2ccccc2)OC1c1ccc([N+](=O)[O-])s1 (stereo not drawn),-25%,0%,?,35µM*,2%,-7%
CCCCOc1ccc(N2C(=O)CC(NCCc3ccc(S(N)(=O)=O)cc3)C2=O)cc1 (stereo not drawn),-9%,4%,-7%,63µM*,-5%,1%
